The values that follow come from ChEMBL document CHEMBL3988442, “University of Dundee, Small-Polar-MMV Screening Library” (2021).

For some of these results: Entries with a potency or affinity are not part of this list.

Design in all cases: scale not given: direction of the effect not stated beside the values
Assay [1] addresses Protein translocase subunit SecA (Escherichia coli (strain K12)) (UniProt P10408). Description: Assay to Identify E. coli SecA ATPase Inhibitors. It counts as functional. To be noted: 30 µM.
The target in assay [2] is T1, Ubiquitin-activating enzyme e1, putative (Leishmania donovani (strain BPK282A1)) (UniProt E9BSI1).
T1 sequence (whole entry): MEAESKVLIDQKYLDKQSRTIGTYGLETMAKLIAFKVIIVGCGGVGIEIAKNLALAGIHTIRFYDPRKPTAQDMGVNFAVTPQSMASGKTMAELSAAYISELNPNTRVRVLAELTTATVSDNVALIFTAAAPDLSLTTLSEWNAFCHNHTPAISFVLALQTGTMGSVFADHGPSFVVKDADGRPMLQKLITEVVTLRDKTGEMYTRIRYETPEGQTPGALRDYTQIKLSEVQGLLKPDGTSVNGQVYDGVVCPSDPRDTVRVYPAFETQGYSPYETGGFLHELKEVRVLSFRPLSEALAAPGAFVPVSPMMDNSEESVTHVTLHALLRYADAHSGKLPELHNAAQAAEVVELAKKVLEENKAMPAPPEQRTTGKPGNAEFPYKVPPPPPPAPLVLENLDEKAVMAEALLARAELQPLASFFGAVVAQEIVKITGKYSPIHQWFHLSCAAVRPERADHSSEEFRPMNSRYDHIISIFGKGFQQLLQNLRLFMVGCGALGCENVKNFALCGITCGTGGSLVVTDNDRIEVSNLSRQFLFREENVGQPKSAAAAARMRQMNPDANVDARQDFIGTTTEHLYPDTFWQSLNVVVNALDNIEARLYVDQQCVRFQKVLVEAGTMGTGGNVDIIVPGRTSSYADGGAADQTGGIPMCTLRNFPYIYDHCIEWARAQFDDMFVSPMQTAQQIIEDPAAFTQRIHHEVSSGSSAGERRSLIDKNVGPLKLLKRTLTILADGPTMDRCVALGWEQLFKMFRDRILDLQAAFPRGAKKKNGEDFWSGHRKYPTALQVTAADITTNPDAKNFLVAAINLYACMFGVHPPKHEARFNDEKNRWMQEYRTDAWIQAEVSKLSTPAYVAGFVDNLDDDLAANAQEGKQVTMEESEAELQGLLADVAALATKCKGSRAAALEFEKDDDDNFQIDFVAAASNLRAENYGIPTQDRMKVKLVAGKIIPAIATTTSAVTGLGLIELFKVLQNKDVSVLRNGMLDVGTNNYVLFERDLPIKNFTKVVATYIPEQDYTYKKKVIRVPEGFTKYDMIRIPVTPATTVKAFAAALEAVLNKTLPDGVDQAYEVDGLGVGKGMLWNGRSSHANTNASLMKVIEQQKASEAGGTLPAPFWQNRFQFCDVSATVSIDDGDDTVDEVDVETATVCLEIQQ
Kind of assay: Leishmania donovani Ubiquitin Activating Enzyme (LdE1). It counts as functional. The note with it: 30 µM.

Assay [3] addresses AMP-activated protein kinase, AMPK (Homo sapiens) (UniProt P54646+O43741+P54619+Q9UGJ0+Q9Y478+Q13131+Q9UGI9). Description: AMP-dependent Kinase enzyme assay. An in vitro enzyme assay that detects ADP turnover that is directly proportional to AMPK activity. This uses naive AMPK that is activated during the assay with MK-8722. It counts as functional. To be noted: 30 µM.
Assay [4] has as its target Sialic acid-binding Ig-like lectin 9 (Homo sapiens) (UniProt Q9Y336). Kind of assay: Hs-Siglec9 ALPHAscreen SOP 20170721. To be noted: 10 µM. (Bead proximity is the source of the signal in Alpha formats.)
The next assay has as its system Trypanosoma cruzi. Kind of assay: Trypanosoma cruzi phosphomannomutase and mannose-1-phosphate guanylyltransferase assay. It counts as functional. The note with it: 10 µM.
Assay [5] deals with T2, Arginase-2, mitochondrial (Homo sapiens) (UniProt P78540).
T2 sequence (whole entry): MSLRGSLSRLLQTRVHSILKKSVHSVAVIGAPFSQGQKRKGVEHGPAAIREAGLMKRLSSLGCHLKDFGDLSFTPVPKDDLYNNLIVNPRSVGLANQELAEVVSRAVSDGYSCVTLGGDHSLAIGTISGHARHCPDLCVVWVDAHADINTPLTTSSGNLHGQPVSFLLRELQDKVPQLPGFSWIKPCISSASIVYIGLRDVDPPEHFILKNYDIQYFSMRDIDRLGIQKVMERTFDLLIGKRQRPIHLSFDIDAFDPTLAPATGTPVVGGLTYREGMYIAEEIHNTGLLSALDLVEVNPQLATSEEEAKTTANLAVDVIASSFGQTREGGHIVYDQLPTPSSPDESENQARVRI
Description: in vitro enzyme assay to detect the production of urea directly proportional to the activity of Arginase II. Further: in the data most compounds retested in dose-response had high values. It counts as functional. The note with it: 33.3 µM.

Assay [6] concerns the target T3, Proteasome subunit beta (Trypanosoma cruzi) (UniProt O96673).
T3 sequence (whole entry): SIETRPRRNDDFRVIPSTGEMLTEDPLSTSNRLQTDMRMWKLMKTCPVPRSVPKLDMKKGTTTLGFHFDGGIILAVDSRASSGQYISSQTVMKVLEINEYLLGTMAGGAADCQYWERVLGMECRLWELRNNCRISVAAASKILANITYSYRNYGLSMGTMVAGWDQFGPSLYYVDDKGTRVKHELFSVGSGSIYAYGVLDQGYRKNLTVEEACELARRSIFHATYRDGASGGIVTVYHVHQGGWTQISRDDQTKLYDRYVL
Description: Trypanosoma cruzi proteasome chymotrypsin-like activity (TcProtChymo) assay. Further: in the data most compounds retested in dose-response had high values. It counts as functional. To be noted: 9.37 µM.

The species entered for a further assay is Homo sapiens. Description: To identify inhibition of the IFN signalling (Jak-Stat) pathway via expression of an eGFP reporter gene under the control of an IFN-stimulated response element (ISRE) containing MxA promoter. It counts as functional. The note with it: 30 µM.
For assay [7], the target named is T4, Tyrosyl-tRNA synthetase, putative (Trypanosoma cruzi (strain CL Brener)) (UniProt Q4DSP6).
T4 sequence (whole entry): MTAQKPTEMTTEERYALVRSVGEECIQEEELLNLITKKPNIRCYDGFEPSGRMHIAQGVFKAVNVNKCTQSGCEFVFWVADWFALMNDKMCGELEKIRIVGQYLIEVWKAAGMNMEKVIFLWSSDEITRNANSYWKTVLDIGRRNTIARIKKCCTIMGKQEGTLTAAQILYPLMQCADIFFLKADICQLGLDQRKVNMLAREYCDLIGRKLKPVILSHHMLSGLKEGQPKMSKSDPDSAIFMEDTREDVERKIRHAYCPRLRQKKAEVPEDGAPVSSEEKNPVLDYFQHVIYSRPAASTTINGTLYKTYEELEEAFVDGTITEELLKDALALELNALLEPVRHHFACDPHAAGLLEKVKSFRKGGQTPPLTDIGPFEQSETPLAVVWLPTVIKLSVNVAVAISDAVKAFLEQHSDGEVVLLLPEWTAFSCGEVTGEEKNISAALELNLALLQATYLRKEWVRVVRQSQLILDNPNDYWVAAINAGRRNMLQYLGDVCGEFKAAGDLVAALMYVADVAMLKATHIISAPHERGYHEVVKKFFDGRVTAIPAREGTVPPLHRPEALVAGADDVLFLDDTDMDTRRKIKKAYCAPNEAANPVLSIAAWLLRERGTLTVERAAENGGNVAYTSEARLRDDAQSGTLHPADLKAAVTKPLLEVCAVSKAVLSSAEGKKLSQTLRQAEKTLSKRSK
Kind of assay: Trypanosoma cruzi tyrosyl tRNA synthetase (TcYRS) _High Tyrosine SOP. Further: in the data most compounds retested in dose-response had high values. It counts as functional. To be noted: 30 µM.

The target in assay [8] is T4, Tyrosyl-tRNA synthetase, putative (Trypanosoma cruzi (strain CL Brener)). Kind of assay: Trypanosoma cruzi tyrosyl tRNA synthetase (TcYRS) SOP. It is filed as functional. The note with it: 30 µM.
Assay [9] has as its target Chromo domain-containing protein 1 (Saccharomyces cerevisiae (strain ATCC 204508 / S288c) (Baker's yeast)) (UniProt P32657). Kind of assay: ScCHD-1 Enzyme Inhibition Assay. Further: in the data most compounds retested in dose-response had high values. It is filed as functional. The note with it: 30 µM.

Sialic acid-binding Ig-like lectin 9 (Homo sapiens), sequence (Q9Y336 whole entry): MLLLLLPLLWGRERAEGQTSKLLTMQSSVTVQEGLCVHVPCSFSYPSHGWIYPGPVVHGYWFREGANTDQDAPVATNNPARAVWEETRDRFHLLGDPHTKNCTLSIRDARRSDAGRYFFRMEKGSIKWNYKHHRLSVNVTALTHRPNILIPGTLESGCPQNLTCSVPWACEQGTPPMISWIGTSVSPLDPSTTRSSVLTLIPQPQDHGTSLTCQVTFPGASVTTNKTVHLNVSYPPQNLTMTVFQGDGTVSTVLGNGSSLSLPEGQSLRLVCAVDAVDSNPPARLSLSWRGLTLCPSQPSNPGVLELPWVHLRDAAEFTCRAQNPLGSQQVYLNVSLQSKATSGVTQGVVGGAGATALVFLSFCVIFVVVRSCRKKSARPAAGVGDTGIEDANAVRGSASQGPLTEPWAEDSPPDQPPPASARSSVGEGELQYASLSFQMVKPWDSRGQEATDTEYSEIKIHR
Protein translocase subunit SecA (Escherichia coli (strain K12)), sequence (P10408 whole entry): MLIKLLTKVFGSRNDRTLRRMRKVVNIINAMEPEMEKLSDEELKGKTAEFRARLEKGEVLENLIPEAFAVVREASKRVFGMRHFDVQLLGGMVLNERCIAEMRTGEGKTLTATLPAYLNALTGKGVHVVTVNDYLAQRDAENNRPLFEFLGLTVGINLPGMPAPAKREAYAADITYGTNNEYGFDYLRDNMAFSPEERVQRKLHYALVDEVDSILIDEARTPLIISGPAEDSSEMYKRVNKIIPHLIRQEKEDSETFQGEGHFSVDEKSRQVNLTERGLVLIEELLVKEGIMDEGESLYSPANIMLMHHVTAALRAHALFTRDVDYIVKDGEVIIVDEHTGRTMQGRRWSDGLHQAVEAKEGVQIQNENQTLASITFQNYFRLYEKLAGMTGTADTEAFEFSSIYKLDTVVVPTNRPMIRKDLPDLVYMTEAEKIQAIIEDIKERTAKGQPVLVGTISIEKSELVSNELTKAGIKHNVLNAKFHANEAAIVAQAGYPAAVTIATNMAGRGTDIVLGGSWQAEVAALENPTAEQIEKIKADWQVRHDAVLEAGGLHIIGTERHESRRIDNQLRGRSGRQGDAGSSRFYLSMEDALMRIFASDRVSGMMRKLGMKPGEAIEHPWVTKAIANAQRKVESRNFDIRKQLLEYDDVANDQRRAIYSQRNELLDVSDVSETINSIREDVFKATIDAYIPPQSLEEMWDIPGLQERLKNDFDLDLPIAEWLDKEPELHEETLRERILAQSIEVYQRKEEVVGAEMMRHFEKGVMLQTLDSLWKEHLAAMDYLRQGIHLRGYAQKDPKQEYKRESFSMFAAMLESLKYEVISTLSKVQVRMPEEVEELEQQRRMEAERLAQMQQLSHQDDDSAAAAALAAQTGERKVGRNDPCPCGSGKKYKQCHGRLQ
Chromo domain-containing protein 1 (Saccharomyces cerevisiae (strain ATCC 204508 / S288c) (Baker's yeast)), sequence (P32657 whole entry, the tested form may be a part): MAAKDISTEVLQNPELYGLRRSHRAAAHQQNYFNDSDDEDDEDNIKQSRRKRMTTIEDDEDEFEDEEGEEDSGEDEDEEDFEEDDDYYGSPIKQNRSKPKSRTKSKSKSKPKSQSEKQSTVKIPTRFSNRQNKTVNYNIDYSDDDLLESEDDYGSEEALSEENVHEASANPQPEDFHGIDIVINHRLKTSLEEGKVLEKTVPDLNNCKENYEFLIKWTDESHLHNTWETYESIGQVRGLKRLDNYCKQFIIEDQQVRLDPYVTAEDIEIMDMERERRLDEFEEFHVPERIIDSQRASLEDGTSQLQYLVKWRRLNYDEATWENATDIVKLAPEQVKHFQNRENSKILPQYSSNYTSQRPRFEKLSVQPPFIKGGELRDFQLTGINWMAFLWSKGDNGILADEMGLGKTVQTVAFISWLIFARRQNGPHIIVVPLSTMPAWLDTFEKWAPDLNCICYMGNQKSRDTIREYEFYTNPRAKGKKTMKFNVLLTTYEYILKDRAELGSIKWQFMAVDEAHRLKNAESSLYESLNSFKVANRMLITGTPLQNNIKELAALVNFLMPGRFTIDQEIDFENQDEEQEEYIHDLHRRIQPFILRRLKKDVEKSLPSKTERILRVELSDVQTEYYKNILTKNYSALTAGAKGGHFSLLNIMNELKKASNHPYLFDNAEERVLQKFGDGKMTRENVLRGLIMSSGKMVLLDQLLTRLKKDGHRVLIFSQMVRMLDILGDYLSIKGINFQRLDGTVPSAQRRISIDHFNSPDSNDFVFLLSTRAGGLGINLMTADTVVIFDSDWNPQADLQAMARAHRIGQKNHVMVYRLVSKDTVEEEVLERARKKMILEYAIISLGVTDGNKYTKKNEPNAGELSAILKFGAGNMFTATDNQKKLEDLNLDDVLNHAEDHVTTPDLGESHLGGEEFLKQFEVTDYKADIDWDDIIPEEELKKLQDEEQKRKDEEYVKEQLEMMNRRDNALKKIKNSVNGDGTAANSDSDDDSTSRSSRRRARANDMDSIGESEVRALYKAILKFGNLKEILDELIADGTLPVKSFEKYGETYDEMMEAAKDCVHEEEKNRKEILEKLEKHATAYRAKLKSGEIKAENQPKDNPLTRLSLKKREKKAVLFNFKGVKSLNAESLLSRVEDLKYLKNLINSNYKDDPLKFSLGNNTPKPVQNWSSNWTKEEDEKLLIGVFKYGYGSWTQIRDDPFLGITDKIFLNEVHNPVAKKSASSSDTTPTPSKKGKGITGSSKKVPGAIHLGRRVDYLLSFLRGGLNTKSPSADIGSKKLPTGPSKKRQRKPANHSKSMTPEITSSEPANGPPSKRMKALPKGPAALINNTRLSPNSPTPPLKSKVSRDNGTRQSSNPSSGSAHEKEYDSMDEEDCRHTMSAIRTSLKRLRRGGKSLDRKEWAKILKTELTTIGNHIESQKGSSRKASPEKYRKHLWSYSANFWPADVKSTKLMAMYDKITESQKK

Take `O=C(NCC(O)c1cccc(F)c1)c1cccnc1O` (stereo unspecified): the Percent Effect in [1] is -5.99%; in assay [2] it was 16.4%; in assay [3], -2.16%; in assay [4] it was 7.14%; with Trypanosoma cruzi, 9.52%; in [5], -4.79%. In addition, the Percent Effect is 5.05% in assay [6]; 7.58% in the assay listed under Homo sapiens; 7.29% in assay [7]; 13.6% in assay [8]; -7.57% in assay [9].
As for `CC(C)COCc1cncc2c1CCN(Cc1cnn(C)c1)C2`, the Percent Effect was -5.06% in [1]; 7.79% in assay [2]; 2.31% in assay [3]; 5.43% in assay [4]; -0.688% with Trypanosoma cruzi; -29% in assay [5]. The Percent Effect is 4.16% in assay [6]; -12.6% in the assay listed under Homo sapiens; 7.53% in [7]; 11.1% in assay [8]; 133% in [9].
As for `CC(c1nc(C(C)(C)C)no1)N1CCN(CC(=O)N2CCOCC2)CC1` (stereo unspecified), the Percent Effect was -3.63% in assay [1]; 0% in [2]; 1.02% in assay [3]; 12.9% in [4]; -1.66% with Trypanosoma cruzi; -1.18% in assay [5]. For the same compound, the Percent Effect stood at 10.1% in [6]; 0.488% in the assay filed under Homo sapiens; 2.13% in assay [7]; 2.6% in assay [8]; 1.93% in assay [9].
On to `Cc1cnn(C2CN(CC(O)c3ccc(F)cc3)C2)c1` (stereo unspecified), for which the Percent Effect in assay [1] is 1.74%; in [2], -2.67%; in assay [3] it was -7.34%; in [4] it was 3.97%; in the assay on Trypanosoma cruzi it was 2.82%; in assay [5] it was 8.33%. Moreover, the Percent Effect in assay [6] was 3.31%; in the assay listed under Homo sapiens, 17.9%; in assay [7], 6.01%; in assay [8] it was 13.6%; in assay [9] it was 105%.
In the case of `CC(C)c1nc(C2CCCN(C(=O)CCn3ccnc3)C2)no1` (stereo unspecified), the Percent Effect was -0.0893% in assay [1]; 24.3% in assay [2]; -7.28% in [3]; -4.78% in assay [4]; 1.42% with Trypanosoma cruzi; -17.6% in assay [5]. Also, the Percent Effect in assay [6] was 16.4%; in the assay filed under Homo sapiens, 19.3%; in [7], 6.4%; in assay [8], 18.5%; in assay [9], -10.5%.
On to `COCCN(C)CC(=O)N1C[C@H]2CC[C@@H]1CN(C(=O)c1ccncc1)C2`, for which the Percent Effect was -4.1% in [1]; 5.33% in assay [2]; -2.28% in assay [3]; 3.27% in assay [4]; -5.75% with Trypanosoma cruzi; 1.56% in [5]. The Percent Effect was 17.1% in [6]; 27.7% in the assay listed under Homo sapiens; 6.01% in assay [7]; 13.6% in assay [8]; -5.9% in [9].
Take `CN(CC(=O)NC1(C#N)CCCC1)C1CCCN(c2cccnn2)C1` (stereo unspecified): the Percent Effect was -3.01% in [1]; 7.89% in assay [2]; -63.6% in [3]; 7.82% in assay [4]; 8.12% with Trypanosoma cruzi; 2.16% in [5]. Also, the Percent Effect in assay [6] is 11.6%; in the assay listed under Homo sapiens, -30.1%; in assay [7], 6.4%; in assay [8], 18.5%; in [9], -6.35%.
In the case of `Cc1cccc(OCCNC(=O)CN2CCCC2Cn2cccn2)c1` (stereo unspecified), the Percent Effect in assay [1] is -2.54%; in assay [2] it was -5.26%; in assay [3], -4.16%; in assay [4], 6.34%; in the assay with Trypanosoma cruzi, 4.95%; in assay [5] it was -4.32%. Also, the Percent Effect in assay [6] is -0.931%; in the assay filed under Homo sapiens it was -9.42%; in [7], 5.42%; in assay [8] it was 11.1%; in assay [9], -3.56%.
On to `CN(Cc1ccsc1)C(=O)c1cccc(S(=O)(=O)NC(C)(C)C)c1`, for which the Percent Effect in assay [1] is -1.82%; in assay [2], 23.4%; in assay [3], -6.77%; in assay [4], -1.29%; in the assay on Trypanosoma cruzi, 3%; in assay [5], -3.56%. Further, the Percent Effect in [6] is 12%; in the assay filed under Homo sapiens, 18.1%; in assay [7] it was 6.8%; in [8], 12.2%; in [9], -7.59%.
As for `CCSCCNC(=O)C(c1cccc(C)c1)N(C)C` (stereo unspecified), the Percent Effect was 0.71% in [1]; 16.2% in assay [2]; 4.54% in assay [3]; 18.5% in assay [4]; 4.83% in the assay with Trypanosoma cruzi; 1.43% in assay [5]. The Percent Effect in assay [6] is 12.1%; in the assay listed under Homo sapiens, 20.1%; in assay [7], 6.88%; in assay [8], 17.1%; in assay [9], -11.3%.
Regarding `COc1ccc(OC)c(NC(=O)NCC(O)c2ccc(F)c(F)c2)c1` (stereo unspecified), the Percent Effect is -0.0799% in [1]; 8.86% in assay [2]; 8.98% in assay [3]; -1.21% in assay [4]; -5.44% in the assay on Trypanosoma cruzi; 3.23% in assay [5]. For the same compound, the Percent Effect is 15.6% in [6]; 9.13% in the assay listed under Homo sapiens; -1.04% in assay [7]; 5.06% in [8]; -21.5% in [9].
